Source: PubChem BioAssay (Tox21)
Results filed as inconclusive are left out. Activity calls are given as the source filed them. Calls come from the whole dose curve.

Experiments:
[1] = target: Acetylcholinesterase (Homo sapiens) (UniProt P22303); test: Acetylcholinesterase (AChE) small molecule antagonists: colormetric cell-based qHTS assay (AID 1347395); note: nearly all actives have a fitted effect of over 30% in size
Outline: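 AChE inhibition read colorimetrically via DTNB–thiocholine in SH-SY5Y cells. Compound 30 min, substrate 90 min, both 37 C.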

[2] = target: Acetylcholinesterase (Homo sapiens) (UniProt P22303); test: Acetylcholinesterase (AChE) small molecule antagonists: enzyme-based qHTS assay (AID 1347397); settings: Potency: AChE enzyme activity inhibition; outcome: AChE enzyme activity inhibition; note: nearly all actives have a fitted effect of over 55% in size
Outline: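 First, recombinant human AChE (50 mU/mL as dispensed) received test compound or DMSO. Second, plates stood 30 min at room temperature. Third, DTNB and acetylthiocholine were added, followed by 10 min at room temperature and colorimetric detection.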

[3] = target: Acetylcholinesterase (Homo sapiens) (UniProt P22303); test: Acetylcholinesterase (AChE) small molecule antagonists: fluorescence cell-based qHTS assay (AID 1347398); settings: Potency: AChE activity; outcome: AChE activity; note: nearly all actives have a fitted effect of over 50% in size
Outline: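 Homogeneous quantitative HTS format. SH-SY5Y cells seeded at 2,000 per well settle overnight at 37 C. Compound pretreatment runs 30 min (37 C, 5% CO2); substrate/probe mix then reacts 40 min at RT before reading 490/520 nm.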

[4] = target: Acetylcholinesterase (Homo sapiens) (UniProt P22303); test: Acetylcholinesterase (AChE) small molecule antagonists: enzyme-based qHTS assay with human liver microsomes (AID 1347399); settings: Potency: qHTS inhibition; outcome: qHTS inhibition; note: nearly all actives have a fitted effect of over 60% in size
Outline: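 Recombinant human AChE (50 mU/mL in the enzyme mix) and human liver microsomes (0.25 mg/mL final) were preincubated with compound and NADPH (0.25 mg/mL final) for 30 min at 37 C. Acetylthiocholine/DTNB was then added; thiocholine was read colorimetrically after 10 min at room temperature.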

Measured: Potency

Chain of Acetylcholinesterase (Homo sapiens) (P22303 whole entry, looked up): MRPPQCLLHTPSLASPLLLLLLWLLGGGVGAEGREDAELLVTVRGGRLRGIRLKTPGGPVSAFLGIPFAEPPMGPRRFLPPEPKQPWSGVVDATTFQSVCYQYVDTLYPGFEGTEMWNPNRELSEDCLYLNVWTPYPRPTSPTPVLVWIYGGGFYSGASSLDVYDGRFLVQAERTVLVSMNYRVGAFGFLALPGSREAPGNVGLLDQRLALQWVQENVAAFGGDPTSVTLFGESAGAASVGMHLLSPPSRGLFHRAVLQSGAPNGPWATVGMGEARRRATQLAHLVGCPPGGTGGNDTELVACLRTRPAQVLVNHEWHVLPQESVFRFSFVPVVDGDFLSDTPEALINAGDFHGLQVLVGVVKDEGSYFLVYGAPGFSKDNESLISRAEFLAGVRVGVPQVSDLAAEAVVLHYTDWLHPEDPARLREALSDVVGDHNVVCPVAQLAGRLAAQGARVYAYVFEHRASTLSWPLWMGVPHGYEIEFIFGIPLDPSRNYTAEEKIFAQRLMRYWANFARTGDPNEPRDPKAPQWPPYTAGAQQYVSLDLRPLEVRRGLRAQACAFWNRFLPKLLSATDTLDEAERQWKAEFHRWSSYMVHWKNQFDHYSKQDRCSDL

CO[C@@H]1COCC[C@@H]1N[C@@H]1CC[C@@](C(=O)N2CCc3ncc(C(F)(F)F)cc3C2)(C(C)C)C1
inactive: all assays above

CCCCCCNC(=O)n1cc(F)c(=O)[nH]c1=O
inactive: all assays above

CCCC(=O)OC(=O)CCC
inactive: all assays above

O=C1CCCCCCCCCCC(=O)OCCO1
inactive: all assays above

NC(=O)c1cc[n+](CC2=C(C(=O)[O-])N3C(=O)[C@@H](NC(=O)Cc4cccs4)[C@H]3SC2)cc1
inactive: all assays above

COC(=O)NCCC[Si](OC)(OC)OC
inactive: all assays above

O=C(CCOCCOCCOCCOCCC(=O)Nc1c(I)cc(I)c(C(=O)O)c1I)Nc1c(I)cc(I)c(C(=O)O)c1I
inactive: all assays above

CCC(C)(C)C(=O)O
inactive: all assays above

CCCCCCC(O)CO (stereo not given)
inactive: all assays above

N#CC1(c2ccc(F)cc2)CCC(=O)CC1
inactive: all assays above

CO[Si](C)(OC)c1ccccc1
inactive: all assays above

C=CCCCCCCCCCCCC
inactive: all assays above

O=C(O)COc1ccc2ccccc2c1
inactive: all assays above

SCCCCCCCCS
inactive: all assays above

Nc1c(Br)cc([N+](=O)[O-])cc1Br
inactive: all assays above

CC(C)c1ccccc1
inactive: all assays above

C[C@H]1NCc2cc(-c3ccc4c(=O)c(C(=O)O)cn(C5CC5)c4c3OC(F)F)ccc21
inactive: all assays above

Cc1ccc(N/N=c2\c(=O)cc/c(=N\Nc3ccc(S(=O)(=O)O)cc3)c2=O)c(C)c1
inactive: all assays above

CC[N+](C)(CC)CCOC(=O)C(O)(c1ccccc1)C1CCCCC1 (stereo not given)
inactive: all assays above

C=CC(C)(CCC=C(C)C)OC(=O)C(C)C (stereo not given)
inactive: all assays above

CC1=NN(c2ccc(S(=O)(=O)O)cc2)C(=O)C1N=Nc1ccccc1 (stereo not given)
inactive: all assays above

c1coc(Cn2cccc2)c1
inactive: all assays above

CC(C)(C)C1CCCCC1=O (stereo not given)
inactive: all assays above

CCOc1ccccc1N
inactive: all assays above

O=C(O)c1cc(Cl)cc([N+](=O)[O-])c1Cl
inactive: all assays above

Cc1ccc2sc3cccc(C)c3c2c1
inactive: all assays above

CO[Si](CCCCl)(OC)OC
inactive: all assays above

O=c1[nH]ncc2ccccc12
inactive: all assays above

Cn1cnc2ncnc(N)c21
inactive: all assays above

Cc1ccc(C=O)s1
inactive: all assays above

Cc1ccc(C(C)NC(=O)[C@@H](NC(=O)OC(C)C)C(C)C)cc1 (stereo not given in full)
inactive: all assays above

C=CCCCC
inactive: all assays above

CCCCCCOc1ccccc1C(N)=O
inactive: all assays above

SCCSCCS
inactive: all assays above

OCc1ccccn1
inactive: all assays above

CN(C)C(=O)Nc1ccccc1
inactive: all assays above

CC(C)(O)C(=O)O
inactive: all assays above

C=CCc1ccccc1OCC(O)CNC(C)C (stereo not given)
inactive: all assays above

O=S(=O)(O)c1ccccc1/C=C/c1ccc(-c2ccc(/C=C/c3ccccc3S(=O)(=O)O)cc2)cc1
inactive: all assays above

O=C1c2ccccc2C(=O)c2c(Cl)cccc21
inactive: all assays above

O=C(O)[C@@H]1[C@H]2C[C@H]3c4[nH]c5ccccc5c4CCN3C[C@@H]2CC[C@@H]1O
inactive: all assays above

CCCSS/C(CCO)=C(\C)N(C=O)Cc1cnc(C)nc1N
inactive: all assays above

CNCCS(=O)(=O)O
inactive: all assays above

O=C(OCC(COC(=O)c1ccccc1)(COC(=O)c1ccccc1)COC(=O)c1ccccc1)c1ccccc1
inactive: all assays above

C[C@H](CCC(=O)O)[C@H]1CC[C@H]2[C@@H]3[C@H](O)C[C@@H]4C[C@H](O)CC[C@]4(C)[C@H]3C[C@H](O)[C@]12C
inactive: all assays above
